# Experiments:
# Test in all cases: PBM binding z-score (relative to random genomic background probes); higher = stronger binding; sequences stand for … in GC…GCGATTGACAGCGTAGAATGAAGG
# [1] = tested on: PPARg:RXRa DBDmut IVT, anti-RXR (DBD mutation: RXRa K156A/R161A, NR concentration 270 nM, RXRa partner concentration 90 nM)
# Procedure, shortened: (§1)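 Binding buffer was PBS pH 7.4 with 2% milk, 0.02% Triton X-100, 1 mM DTT, 0.2 mg/mL BSA and 0.4 mg/ml salmon testes DNA. In it, ligand-free nuclear receptor dimers were incubated 1 h on custom Agilent 4×180K protein-binding microarrays carrying double-stranded probes. Antibodies against each partner (one per run) detected binding, and z-scores were calculated against random background probes after regression normalization of scanned fluorescence.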
# [2] = tested on: PPARg:RXRa IVT, anti-PPARg (NR concentration 270 nM, RXRa partner concentration 90 nM)
# Procedure, shortened: as §1
# [3] = tested on: PPARg DBDmut:RXRa IVT, anti-PPARg (DBD mutation: PPARg1 K132A/R137A, NR concentration 270 nM, RXRa partner concentration 90 nM)
# Procedure, shortened: as §1
# [4] = tested on: PPARg DBDmut IVT, anti-PPARg (DBD mutation: PPARg1 K132A/R137A, NR concentration 270 nM)
# Procedure, shortened: as §1
# [5] = tested on: PPARg homodimer (NR concentration 180 nM)
# Procedure, shortened: as §1
# [6] = tested on: PXR:RXRa (NR concentration 270 nM, RXRa partner concentration 90 nM)
# Procedure, shortened: as §1
# [7] = tested on: PXR homodimer (NR concentration 270 nM)
# Procedure, shortened: as §1
# [8] = tested on: RARa:RXR (NR concentration 270 nM, RXRa partner concentration 90 nM)
# Procedure, shortened: as §1
# [9] = tested on: RARa homodimer (NR concentration 270 nM)
# Procedure, shortened: as §1
# [10] = tested on: RARb:RXRa (NR concentration 270 nM, RXRa partner concentration 90 nM)
# Procedure, shortened: as §1
# [11] = tested on: RARb homodimer (NR concentration 270 nM)
# Procedure, shortened: as §1
# [12] = tested on: RARg:RXRa (NR concentration 270 nM, RXRa partner concentration 90 nM)
# Procedure, shortened: as §1
# [13] = tested on: RARg homodimer (NR concentration 270 nM)
# Procedure, shortened: as §1
# [14] = tested on: RXRa DBDmut IVT, anti-RXR (DBD mutation: RXRa K156A/R161A, NR concentration 90 nM)
# Procedure, shortened: as §1
# [15] = tested on: RXRa homodimer (NR concentration 180 nM)
# Procedure, shortened: as §1
# [16] = tested on: THRa:RXRa (NR concentration 90 nM, RXRa partner concentration 90 nM)
# Procedure, shortened: as §1
# [17] = tested on: THRa homodimer (NR concentration 90 nM)
# Procedure, shortened: as §1
# [18] = tested on: VDR homodimer (NR concentration 270 nM)
# Procedure, shortened: as §1
Sequence,PBM binding z-score [1],PBM binding z-score [2],PBM binding z-score [3],PBM binding z-score [4],PBM binding z-score [5],PBM binding z-score [6],PBM binding z-score [7],PBM binding z-score [8],PBM binding z-score [9],PBM binding z-score [10],PBM binding z-score [11],PBM binding z-score [12],PBM binding z-score [13],PBM binding z-score [14],PBM binding z-score [15],PBM binding z-score [16],PBM binding z-score [17],PBM binding z-score [18]
TAGCCTAGGTCATGCGGGCCACTATAGTGTCGGC,1.87,3.38,-0.194,0.594,1.72,1.69,-0.634,2.72,0.388,3.69,2.97,4.13,4.41,0.662,3.23,3.15,0.932,1.08
AGAACGAGGGCACCCTGAGTTGATAGCAGAGTAG,3.24,2.84,0.579,-0.333,0.0786,1.29,0.283,0.732,-0.996,2.16,0.823,1.54,1.76,1.42,1.14,1.59,-0.12,1.36
GGTTACGGGTCAAAGGTTATAGCATGAATAGAAT,3.06,6.69,1.77,1.31,2.81,6.3,0.489,8.27,1.03,4.72,3.44,6.91,4.71,1.89,9.23,4.06,0.33,1.64
CCTGCTAGGGCAATGGTCAGCTAAAGCAGCTCGC,1.55,1.76,-1.07,-1.49,-0.322,-0.655,-0.95,-0.343,-1.1,1.15,0.431,0.176,0.604,-0.414,-0.159,-0.164,-0.86,-0.814
TCTGCTAGGTCAACGATGGTCAGCTAGTCTGCTA,3.64,4.26,-0.411,-0.961,0.415,1.42,-1.07,2.26,-1.08,4.06,3.54,3.9,4.61,0.638,2.5,3.16,0.617,-0.544
CGTCCAAGGTCAGACAGGTCAGTGAATGCCGAGT,2.43,2.79,-0.527,-0.665,2.82,4.38,6.4,4.28,0.847,4.93,4.84,5.32,6.13,3.11,4.43,3.97,2.16,3.77
GCTAGTTGGTCAGTAAAAGGTCACACATCGGTCG,1.75,2.98,0.0513,0.435,4.49,4.7,1.49,5.23,2.58,4.26,5.17,5.41,4.73,0.844,5.27,3.54,1.84,1.47
AATACAGGGTCATCGTAGGCCAGAGTCCGCACAG,2.98,4.32,0.922,0.82,2.39,4.96,0.483,4.93,0.764,4.45,3.75,5.73,5.28,3.35,6.62,4.68,1.62,3.38
TCGAGCAGGTTACCAATGGGGCATTCAGCTTTCT,0.467,0.239,-1.51,-1.13,-0.591,0.0251,-0.765,0.475,-1.05,1.07,0.557,1.36,0.389,-0.436,0.616,0.235,-0.786,-0.843
CGTCCAAGGTCAAGGTCAGTGAAAGAGACTCGAA,3.52,4.76,0.429,0.164,4.38,4.81,1.28,5.07,1.75,5.75,5.29,6.79,7.8,3.95,6.28,4.39,3.78,2.89
GCGACTGGGGCAAAGCAGGTTACGATAAGGTTGG,4.13,3.73,-0.523,-0.59,0.215,0.285,-0.433,0.352,-0.129,0.879,1.04,0.351,0.644,-0.265,0.354,2.97,0.0259,-0.24
AGAATGAGGTTACCAAATATCAGGGAAACGCTTG,4.3,3.78,1.63,0.617,0.301,1.05,0.00391,1.77,-0.0256,2.1,0.779,1.91,1.86,1.24,2.52,2.67,0.824,0.512
GCTGCTAGGTCAGGTTGGTCATCTAACGGGTACG,2.9,2.41,-0.672,-0.462,0.986,0.706,-0.262,1.02,-0.199,3.29,2.84,2.81,3.9,0.588,1.18,1.94,0.942,0.689
CTCGAAAGGTCGGTTGAGGTGAGTAGACGGATAA,-0.178,0.996,-0.252,-0.747,0.919,3.03,0.241,2.71,-0.0972,3.11,2.44,2.67,2.67,0.673,2.28,5.01,1.3,0.235
CGTCAAGGTTCAACTAAGGTAACGTAAAGCACGC,-0.0468,0.857,-0.137,-0.827,1.13,3.96,0.241,3.05,0.652,3.14,2.36,3.57,2.98,4.42,3.53,5.38,1.72,3.36
GGAACGAGGGCCAAGTTGATAGCATCTGTCGACG,0.254,-0.0508,-1.09,-0.973,-0.0593,-0.242,-0.456,-0.293,-0.285,0.806,-0.0615,0.0796,0.46,0.125,0.105,-0.432,-0.99,-0.364
TCTGCTAGGTCGACGATGGTCAGCTAATCTGCTA,1.12,0.905,-0.448,-0.108,-1.39,-0.185,-1.16,0.0229,-1.42,1.16,0.457,0.664,0.829,0.128,0.321,0.669,-0.884,-0.845
TAACCTAGGTCATGCGGGCCAGTATAGTGTCGGC,3.49,4.46,0.354,0.297,1.08,1.84,-0.126,2.5,0.00748,3.89,3.44,4.53,4.39,1.15,3.58,3.32,1.23,1.05
ATCTCTAGGTAAATATAGTTCAGTGAATGCAAAT,1.8,1.91,1.61,1.65,1.19,1.38,0.957,0.923,1.21,0.851,1.1,1.03,1.14,0.551,0.623,1.05,0.0877,1.2
CCTCCTAGGTCAATGGTCAGCTAAAGCAGCTCGC,3.61,3.53,-0.066,0.119,2.06,1.28,-0.0378,1.98,0.584,3.77,3.17,3.66,4.2,1.03,2.16,2.61,1.17,0.912
GCTAGTTGGTCAGCAAAAGGTCACACACCGGTCG,0.999,2.88,-0.1,-0.835,4.56,5.02,1.32,5.74,2.26,4.37,5.34,5.94,5.62,-0.0302,6.14,3.41,1.55,1.55
CCAATTAGTTGACCATAAGGGCAACCGAAGCTCG,0.617,0.411,0.198,0.147,1.75,0.497,0.892,0.865,1.38,1.67,2.16,1.22,1.02,0.647,0.634,1.98,1.5,0.962
GTACCCAGGTGAATAGGTCGTTGATGAGTAGGCG,1.26,2.42,-0.166,-0.407,0.786,0.279,0.138,1.08,0.238,0.908,1.16,1.5,0.814,-0.431,1.18,1.31,0.537,0.0528
CCGGCTAGGTCATGGTCAGCTAATCTACAGTATG,3.44,2.65,-0.0629,-0.269,2.5,1.4,-0.16,2.53,0.954,3.91,3.33,4.11,4.99,1.48,3.01,2.99,1.57,0.619
TCTTGTAGATCTAAGGTTAAGAAAGCCGAAGCCT,1.71,0.863,0.224,-0.213,0.385,0.921,-0.35,1.55,-0.0766,0.9,0.513,0.36,0.019,1.06,1.21,2.16,1.26,-0.0148
GCTCGGAGGAAAAGGTCAGAGCTTTGTCCGTAGA,-0.0327,1.11,-1.39,-0.963,1.55,2.93,-0.551,3.96,0.159,3.95,4,4.34,4.89,-0.162,4.74,2.22,-0.291,-0.277
GTTTACGGGTCAAAGGTTATAGCATGAATAGAAT,4.49,6.3,1.34,0.914,2.36,6.4,0.568,8.19,0.857,4.66,3.41,6.91,5.26,2.06,9.23,3.94,0.0413,1.99
CGTCCAAGGTCAAAGATCAGTGAAGAGATGACGG,3.3,3.88,0.698,-0.108,2.98,4.59,1.01,5.63,1.03,5.16,3.86,6.12,6.48,3.73,6.79,3.85,1.87,2.6
ATATGTAGGTTACATCCGGGTCATTCATGCTATG,7.49,7.53,5.06,3.54,3.61,3.79,1.66,3.83,1.2,2.23,2.82,3.6,2.21,1.42,2.93,3.61,2.46,3.43

# Source: the supplement of paper PMC6555819
